Some test systems named below: T-47D breast; BT-549 breast; MDA-MB-435 melanoma; SW-620 colon; MCF7 breast; HCT-116 colon; HCC-2998 colon; KM12 colon.
Test in all cases: NCI-60 one-dose screen, 48 h (100 = growth as untreated, 0 = no growth, -100 = all killed)
Common to all, as to details: 10 µM unless noted

Experimental findings from PubChem BioAssay (NCI) are described below.

The structures appear in SMILES notation. Compounds without any hit were thinned out: in the full panel of roughly 83,000, 20% have a hit.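 For each line, cells grew in 96-well plates with the test compound present at a single concentration for 48 hours.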 Values without a mark were called inactive. Calls of active or inactive are those of the source. Rule for the calls: active = growth percent below 10; inactive = the rest.

Take `COCCOc1ccc2ncc(C#Cc3cncc(C(=O)Nc4ccc(CN5CCN(C)CC5)c(C(F)(F)F)c4)c3)n2n1`: the growth with T-47D breast is 59.6%; in the assay with BT-549 breast it was 0.139% (active); in the assay on MDA-MB-435 melanoma, 11.5%; in the assay with SW-620 colon, -34% (active); with MCF7 breast it was -59.8% (active); with HCT-116 colon it was -86.7% (active). The growth in the assay on HCC-2998 colon is 33.6%; in the assay with KM12 colon it was 0.84% (active).

For `CCOC(=O)Nc1ccc2c(ccn2C(=O)c2cccc(F)c2)c1`, the growth was 45.2% in the assay on T-47D breast; 26.1% with BT-549 breast; -45.4% (active) with MDA-MB-435 melanoma; 26.3% in the assay on SW-620 colon; 26% with MCF7 breast; 25.6% in the assay on HCT-116 colon. The growth with HCC-2998 colon is 43.8%; in the assay with KM12 colon, 24.6%.

With `O=C(CCCCCCNC(=O)C(O)(O)C(F)(F)F)Nc1nc2ccccc2s1`, the growth in the assay on T-47D breast was 12.1%; in the assay on BT-549 breast, 13%; in the assay on MDA-MB-435 melanoma it was 4.88% (active); in the assay on SW-620 colon, 4.75% (active); in the assay on MCF7 breast, 9.8% (active); with HCT-116 colon, 2.81% (active). In addition, the values for the growth in the assay with HCC-2998 colon and in the assay on KM12 colon were -39.8% (active) and 7.52% (active), respectively.

In the case of `CC(C)NC(=O)c1cc(-c2ccc(NC(=O)Nc3ccc(F)cc3)cc2)nc2cccnc12`, the growth was 97.8% in the assay with T-47D breast; 104% in the assay on BT-549 breast; 98.7% in the assay on MDA-MB-435 melanoma; 108% with SW-620 colon; 79.9% in the assay with MCF7 breast; 95.5% in the assay on HCT-116 colon. Further, the growth in the assay with HCC-2998 colon is 108%; in the assay with KM12 colon it was 95.7%.

In the case of `Cc1ccc(C(=O)CSc2nnc(-c3ccc(-c4ccc(Cl)cc4)nc3C)o2)cc1`, the growth in the assay on T-47D breast was 92.1%; in the assay on BT-549 breast, 107%; in the assay with MDA-MB-435 melanoma it was 103%; with SW-620 colon, 103%; with MCF7 breast, 81%; in the assay on HCT-116 colon it was 98.1%. Also, the growth in the assay with HCC-2998 colon was 103%; in the assay on KM12 colon, 97.2%.

Regarding `O=C1Nc2ccccc2/C1=N\c1nnc(-c2ccccc2)o1`, the growth with T-47D breast was 77.9%; with BT-549 breast, 105%; in the assay on MDA-MB-435 melanoma, 102%; in the assay with SW-620 colon, 95.3%; in the assay with MCF7 breast, 66.3%; in the assay with HCT-116 colon, 103%. Also, the growth with HCC-2998 colon was 111%; with KM12 colon it was 96.7%.

On to `C#CCn1cc(/C=N/Nc2nc(-c3ccc(Br)cc3)cs2)c2ccccc21`, for which the growth in the assay with T-47D breast was 76.4%; in the assay with BT-549 breast it was 111%; in the assay on MDA-MB-435 melanoma it was 106%; with SW-620 colon, 98.7%; in the assay on MCF7 breast, 64.1%; in the assay on HCT-116 colon, 85.4%. Further, the growth was 116% with HCC-2998 colon and 104% in the assay on KM12 colon.

In the case of `Cc1[nH]c(C(=O)Nc2ccc(C(N)=O)cc2N2CCOC(C)C2)c(Cl)c1Cl` (stereo not drawn), the growth in the assay on T-47D breast was 83%; in the assay on BT-549 breast, 98.3%; in the assay with MDA-MB-435 melanoma it was 96.1%; with SW-620 colon it was 109%; with MCF7 breast it was 93%; in the assay on HCT-116 colon, 92%. Further, the growth with HCC-2998 colon was 105%; in the assay with KM12 colon it was 104%.

`CC(C)(C)Nc1nc2c(OCCc3ccccc3)cccn2c1-c1ccc([N+](=O)[O-])cc1`: the growth in the assay on T-47D breast was 15.2%; with BT-549 breast, 95.8%; in the assay on MDA-MB-435 melanoma it was 85.3%; in the assay on SW-620 colon, 77.6%; in the assay on MCF7 breast it was 7.18% (active); with HCT-116 colon it was 49.7%. Also, the values for the growth with HCC-2998 colon and in the assay on KM12 colon were 49.9% and 36.8%, respectively.

In the case of `O=C(CSc1nc2ccccc2c(=O)n1CCc1ccccc1)Nc1ccc(S(=O)(=O)Nc2ccc(Cl)nn2)cc1`, the growth is 88.6% in the assay with T-47D breast; 98.9% in the assay with BT-549 breast; 99.8% with MDA-MB-435 melanoma; 91.3% with SW-620 colon; 79.7% with MCF7 breast; 93.4% in the assay on HCT-116 colon. Moreover, the growth with HCC-2998 colon is 102%; with KM12 colon, 98.8%.

For `O=C(/C=C/c1ccc(F)cc1)Nc1cccc2cccnc12`, the growth is 32.8% with T-47D breast; 115% with BT-549 breast; 107% with MDA-MB-435 melanoma; 101% in the assay on SW-620 colon; 6.92% (active) in the assay with MCF7 breast; 95.9% in the assay on HCT-116 colon. Moreover, the growth was 88% in the assay with HCC-2998 colon and 95% in the assay with KM12 colon.

On to `CC(=O)OCCCCN1C=C/C(=C\C(=O)n2ccc3ccccc32)c2ccccc21`, for which the growth in the assay with T-47D breast was 92.7%; in the assay on BT-549 breast, 113%; in the assay with MDA-MB-435 melanoma, 106%; in the assay with SW-620 colon, 98.4%; in the assay on MCF7 breast, 90.4%; in the assay with HCT-116 colon it was 103%. Further, the growth in the assay with HCC-2998 colon is 112%; in the assay with KM12 colon, 97.7%.

With `C[C@]12CC[C@H]3[C@@H](CC=C4C[C@@H](O)CC[C@@]43C)[C@@H]1CC[C@@H]2[C@](C)(O)CCc1cccnc1`, the growth is 36.3% with T-47D breast; 47.7% in the assay on BT-549 breast; 64% with MDA-MB-435 melanoma; 83.1% with SW-620 colon; 35.2% in the assay with MCF7 breast; 51.9% in the assay on HCT-116 colon. For the same molecule, the growth with HCC-2998 colon is 86.7%; in the assay with KM12 colon, 70.2%.

`C/C(=N\NC(N)=S)c1nnn(-c2ccc([N+](=O)[O-])cc2)c1C`: the growth in the assay on T-47D breast was 92%; in the assay on BT-549 breast, 95.5%; in the assay with MDA-MB-435 melanoma, 102%; in the assay on SW-620 colon, 94.9%; in the assay on MCF7 breast it was 91.9%; in the assay with HCT-116 colon it was 98.6%. Moreover, the values for the growth in the assay with HCC-2998 colon and with KM12 colon were 100% and 96.8%, respectively.

For `Cc1ccc(C)c(NC2=C(Cl)C(=O)c3nc(C)ccc3C2=O)c1`, the growth in the assay with T-47D breast is -58% (active); with BT-549 breast, -5.46% (active); in the assay on MDA-MB-435 melanoma, -82.4% (active); with SW-620 colon, -49.2% (active); in the assay on MCF7 breast it was -58.5% (active); with HCT-116 colon, -74.1% (active). For the same molecule, the results for the growth in the assay on HCC-2998 colon and in the assay on KM12 colon were 17.7% and 36.7%, respectively.

As to `C#Cc1nc(/C=C/C(=O)NO)cs1`, the growth in the assay on T-47D breast is 67.9%; in the assay with BT-549 breast, 101%; in the assay with MDA-MB-435 melanoma, 61.1%; in the assay with SW-620 colon, 45.8%; with MCF7 breast it was 62.6%; with HCT-116 colon, 23.8%. Also, the values for the growth with HCC-2998 colon and with KM12 colon were 111% and 56.3%, respectively.
